Data: PubChem BioAssay (NCI)
Compounds without any hit were thinned out: in the full panel of roughly 83,000, 20% have a hit.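 Negative percent growth values reflect cell death: -40 means 40% of the cells present at the start died, and -100 means all died.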 Unmarked numbers belong to inactive results. The source made the active and inactive calls. How the source made its calls: active means growth percent below 10; inactive means the rest.

Key:
Experiment in all cases: NCI-60 one-dose screen, 48 h (100 = growth as untreated, 0 = no growth, -100 = all killed)
Details in all cases: 10 µM unless noted
RPMI-8226 leukemia = system: RPMI-8226 leukemia
OVCAR-8 ovarian = system: OVCAR-8 ovarian
OVCAR-5 ovarian = system: OVCAR-5 ovarian
OVCAR-4 ovarian = system: OVCAR-4 ovarian
SK-OV-3 ovarian = system: SK-OV-3 ovarian
IGROV1 ovarian = system: IGROV1 ovarian
OVCAR-3 ovarian = system: OVCAR-3 ovarian
HS 578T breast = system: HS 578T breast
NCI/ADR-RES ovarian = system: NCI/ADR-RES ovarian
T-47D breast = system: T-47D breast

| Compound | growth (RPMI-8226 leukemia) | growth (OVCAR-8 ovarian) | growth (OVCAR-5 ovarian) | growth (OVCAR-4 ovarian) | growth (SK-OV-3 ovarian) | growth (IGROV1 ovarian) | growth (OVCAR-3 ovarian) | growth (HS 578T breast) | growth (NCI/ADR-RES ovarian) | growth (T-47D breast) |
| --- | --- | --- | --- | --- | --- | --- | --- | --- | --- | --- |
| O=C(CCN1C(=O)c2ccccc2C1=O)Nc1ccc(Cl)cc1 | 8.45% (active) | 48.8% | 104% | 91.2% | 97.9% | 77.8% | 78.3% | 39.1% | 74.1% | 60.1% |
| N[C@@H](CC/[N+]([O-])=N/O)C(=O)O | 101% | 109% | 100% | 105% | 105% | 93.3% | 102% | 98.4% | 103% | 94.4% |
| OC(c1ccccc1)c1nnc(SCc2ccccc2)n1Cc1ccccc1 (stereo not given) | 72.5% | 98.8% | 92.8% | 81.6% | 90% | 93.7% | 103% | 94% | 92.8% | 85.2% |
| Cc1sc2ncnc(Sc3nc4ccccc4[nH]3)c2c1C | -27.1% (active) | -66.1% (active) | -58.6% (active) | -15.4% (active) | -23.1% (active) | -76.5% (active) | -86.1% (active) | -27.5% (active) | 20.1% | -55.4% (active) |
| O=C1c2ccccc2C(=O)c2c1ccc1[nH]c(CCl)nc21 | -40.3% (active) | 20.1% | 70.4% | -20.4% (active) | 37.6% | 15.2% | -35.9% (active) | 18.2% | 34.5% | -21.5% (active) |
| CN1CCN(c2nc(Nc3ccc(O)cc3)nc3ccccc23)CC1 | 32.7% | 30.1% | 82.5% | 82.9% | 57.2% | 52.1% | 59.5% | 89.2% | 51.1% | 82.2% |
| Cc1nc2ccccc2c(/C=C/c2ccccc2)c1C(=O)/C=C/c1ccc(Cl)cc1 | -36.5% (active) | 20.9% | 14.2% | 26.5% | 84.3% | 14.9% | -40.5% (active) | 27.9% | 9.61% (active) | 13.4% |
| COc1ccc(/C=C2\CCC/C(=C\c3ccc(OC)c(OC)c3)C2=O)cc1OC | -4.53% (active) | 2.04% (active) | 41% | -0.91% (active) | 29.7% | 4.96% (active) | 13.8% | 41.2% | 11% | 19.3% |
| O=C(Nc1ccc(Br)cc1F)c1cc(Cl)ccc1O | -24.5% (active) | 9.87% (active) | -9.6% (active) | 10.2% | -7.14% (active) | 14.1% | 2.24% (active) | 7.7% (active) | 5.2% (active) | -12.9% (active) |
| COc1cccc2cc(N(C)c3nc(C)nc4ccsc34)ccc12 | 12.5% | 6.47% (active) | 43.7% | 35.5% | 22.9% | 15.5% | 3.88% (active) | 17.7% | -6.94% (active) | 60% |
| COc1nc2c(c(=O)n1C)N=C1c3ccccc3C(=O)C1C(c1ccccc1)N2 (stereo not given) | 92% | 100% | 97.1% | 92.8% | 91.4% | 110% | 74.9% | 105% | 73.3% | 85.2% |
| COc1cc(NC(=O)CCSc2nc3ccccc3c(=O)n2Cc2ccccc2)cc(OC)c1OC | 56.9% | 79.3% | 91% | 63.4% | 99.3% | 99.4% | 88.1% | 77.3% | 82.1% | 78.1% |
| O=C(Nc1ccc(-c2nc3ccc(NC(=O)c4ccc(Cl)cc4)cc3[nH]2)cc1)c1ccc(Cl)cc1 | -22.6% (active) | 21.4% | 39.3% | -2.34% (active) | 60.7% | 45.1% | -64.9% (active) | 57.9% | 40.2% | -1.92% (active) |
| Cc1ccc(Cc2cnc(NC(=O)CN3C(=O)/C(=C\c4ccccc4)SC3=S)s2)cc1 | 105% | 102% | 101% | 99% | 104% | 105% | 112% | 102% | 107% | 98.8% |
| O=c1oc2ccc(I)cc2c(=O)n1-c1ccc(Br)cc1F | -26.2% (active) | 8.2% (active) | 20.7% | 17.1% | -9.81% (active) | 16.3% | 5.84% (active) | -4.87% (active) | 7.59% (active) | -7.37% (active) |
| COc1ccc(N)c(-c2cc3c(c4c2[nH]c2ccc(OC)cc24)CCCC3)c1 | 68.5% | 87.4% | 95.5% | 93.3% | 77.3% | 71.1% | 86.1% | 85.9% | 85.7% | 62.7% |
| COc1ccc(CN2CCCC(C(=O)c3ccc(C(F)(F)F)cc3)C2)c(O)c1 (stereo not given) | 11.8% | 17% | 55% | 45.4% | 26.1% | 47.5% | 7.49% (active) | 25.8% | 9.17% (active) | 26.1% |
| COc1ccc(C2C3=C(COC3=O)N(CCO)c3cc4c(cc32)CCC4)cc1 (stereo not given) | 86.8% | 58.4% | 96.2% | 75.9% | 57.3% | 51.8% | 0.832% (active) | 69.7% | 65.3% | 31.5% |
| COc1ccc(Br)c(/C=C2\SC(=Nc3ccc(O)cc3)NC2=O)c1 | 51.7% | 98% | 104% | 83% | 89.9% | 94.3% | 102% | 86.5% | 106% | 68.5% |
| CC1(C)CC2(C)OC2C2(C1)N=NC(=Nc1ccccc1)O2 (stereo not given) | 4.43% (active) | 77.8% | 94.3% | 60.9% | 117% | 89.6% | 10.3% | 103% | 92.7% | 63.9% |
| CCOC(=O)C1=CN(C)C=C(C(=O)OCC)C1c1cc(Br)c(OCC)c(OC)c1 | 8.87% (active) | 56.8% | 63.5% | 54.9% | 86.4% | 35.6% | 64.9% | 62.9% | 73% | 74.9% |
| CN1CCN(Cc2ccc(NC(=O)c3[nH]ncc3Nc3cc(OC4CCCC4)ncn3)cc2)CC1 | 16.9% | 42.6% | 50.5% | 59.2% | 4.89% (active) | 35% | 11.2% | 32.8% | 44% | 64.1% |
| CC1=C(C(=O)OCC2CCN(C(=O)OC(C)(C)C)CC2)[C@H](c2cccc(C#N)c2)C2=C(CC(C)(C)CC2=O)N1 | 41.5% | 46.9% | 75.9% | 61.7% | 84% | 47.8% | 58.3% | 61.7% | 50.6% | 69.8% |
| CC(C)CCOc1ccc(-c2n[nH]c(C(F)(F)F)c2-c2cncc(C#N)c2)c(O)c1 | -31.8% (active) | 12.5% | 36.9% | 20.5% | -7.94% (active) | 46.9% | 2.95% (active) | 18% | 2.45% (active) | 2.83% (active) |
| O=C1C(Cl)=C(NCc2ccco2)C(=O)c2ccccc21 | 38.9% | 93.7% | 116% | 85.4% | 115% | 57.6% | 84.6% | 89.6% | 84.6% | 69.1% |
| CC(=O)c1ccc2oc(=O)n(Cc3ccc(C#N)cc3)c(=O)c2c1 | 106% | 103% | 103% | 96.3% | 119% | 108% | 117% | 103% | 110% | 104% |
| COc1cc(C2C3=C(COC3=O)N(CCO)c3cc4c(cc32)CCC4)cc(OC)c1O (stereo not given) | 32.2% | 22.6% | 56.6% | 38.2% | 37.7% | 17.5% | -35.5% (active) | 32% | 52.8% | 46.4% |
